CF NFkB block: cystic fibrosis NF-kB activation inhibition. inhibition, % at 5 µM. 0.86% of 360,000 active. KKLEB NF-kB-GFP reporter, PAF-induced, GFP fluorescence overnight. AID 588850;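 active means at least 50% inhibition at 5 µM, scaled per plate between neutral and stimulator controls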;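 further: PAF is a Pseudomonas aeruginosa culture filtrate used as stimulus; plate controls were PAF-stimulated DMSO wells for no effect and unstimulated DMSO wells for full effect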
HIF-2a inh: blocks HIF-2a reporter activity | inhibition, % at 18.8 µM | 786-0 RCC cells HIF-2a reporter, luciferase luminescence, overnight | 0.72% of 360,000 active | AID 624352;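 active means inhibition of the luminescence signal of 40% or more relative to plate controls, in a single-dose primary screen at 18.75 µM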
Shn3 inh set2: Schnurri-3 reporter inhibition in Clone20 osteoblasts; Clone20 osteoblast Shn3 3'UTR firefly luciferase, 24 h; inhibition, % at 12.5 µM; 0.52% of 360,000 active; AID 588674;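 active means mean inhibition of at least 75% with every replicate also reaching 75%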;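 further: 0% = median of neutral control wells and 100% = pilot-screen positive control compound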
KKLEB cytotox: reduces viability of KKLEB cystic fibrosis airway cells; KKLEB CF airway cells viability, ATPlite luminescence, overnight; hits give low values; cells stimulated with P. aeruginosa culture filtrate; activity change (cytotoxicity), % at 5 µM; 0.36% of 360,000 active;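 active means corrected activity change at or below -50% at 5 µM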
Peg3 prom inh: inhibitors of Peg3 promoter. HeLa PEG-Prom luciferase reporter, luminescence, overnight. inhibition, % at 20 µM. 1.7% of 360,000 active. AID 588405;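 active means inhibition of at least 50% at 20 µM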
CF NFkB conf: confirmation of cystic fibrosis induced NF-kB inhibitors | shares compounds with CF NFkB block | KKLEB CF airway cells, PAF-induced NF-kB-GFP fluorescence, overnight | inhibition, % at 5 µM | 64% of 1,300 active; in the data active means inhibition above about 40%;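 further: stimulus PAF is a Pseudomonas aeruginosa filtrate and not platelet activating factor; plate controls were DMSO wells with stimulus for no effect and unstimulated DMSO wells for full effect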
Mdm2 MdmX conf: confirmation of inhibitors of human Mdm2/MdmX interaction, set 2; shares compounds with HIF-2a inh; SaOS-2 split-luciferase Mdm2/MdmX complementation, luminescence; inhibition, % at 8 µM; 99% of 740 active; AID 504601;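 active means mean inhibition of the luminescence signal across two replicates at or above 26 percent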
HIF-2a conf: confirmation of HIF-2a inhibitors; shares compounds with HIF-2a inh; AID 651580; inhibition, % at 18.8 µM; 56% of 1,800 active; 786-0 RCC cells, HIF-2a luciferase reporter luminescence, overnight;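 active means mean inhibition across four replicates of at least 40 percent at the single tested concentration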
HIF-1a cs: counter-screen for HIF-2a inhibitors: HIF-1a inhibition in MiaPaCa-2 cells. shares compounds with HIF-2a inh. AID 651589. 72% of 1,800 active. inhibition, % at 18.8 µM. MiaPaCa-2 HIF-1a luciferase reporter, desferoxamine, overnight;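 active means mean inhibition of the reporter signal across four replicates at the single tested dose of 50% or more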
* hit, by the source's call. Rows were chosen to be rich in hits. Some 2.6% of all compounds tested hit in one or more screens of this group.

`COc1cccc(NP(=O)(Oc2ccc(Cl)cc2)Oc2ccc(Cl)cc2)c1` gave CF NFkB block -4, HIF-2a inh 13, Shn3 inh set2 10, KKLEB cytotox -5 and Peg3 prom inh -27.
`CC(C)COC(=O)c1ccccc1C(=O)OCC(C)C` gave CF NFkB block 7, HIF-2a inh -1, Shn3 inh set2 2, KKLEB cytotox 8 and Peg3 prom inh 15.
`Cc1c(C(=O)c2cccc3ccccc23)c2cccc3c2n1[C@H](CN1CCOCC1)CO3` gave CF NFkB block 55*, HIF-2a inh 70*, Shn3 inh set2 14, KKLEB cytotox -7, Peg3 prom inh 79*, CF NFkB conf 64*, HIF-2a conf 46* and HIF-1a cs 79*.
For C=C1C(=O)O[C@@H]2C[C@@H](C)[C@@H]3C=CC(=O)[C@@]3(C)[C@@H](O)[C@H]12 the results were CF NFkB block 88*, HIF-2a inh 97*, Shn3 inh set2 99*, KKLEB cytotox -60*, Peg3 prom inh 92* and Mdm2 MdmX conf 100*.
`CCC(C)C1NC(=O)C(NC(=O)C(CC(C)C)N(C)C(=O)C2CCCN2C(=O)C(C)O)C(C)OC(=O)C(Cc2ccc(OC)cc2)N(C)C(=O)C2CCCN2C(=O)C(CC(C)C)NC(=O)[C@H](C)C(=O)[C@H](C(C)C)OC(=O)CC1O` (stereo not given in full) gave CF NFkB block 94*, HIF-2a inh 83*, Shn3 inh set2 99*, KKLEB cytotox -70*, Peg3 prom inh 100*, HIF-2a conf 79* and HIF-1a cs 100*.
`c1ccc(P(c2ccccn2)c2ccccn2)cc1` gave CF NFkB block -7, HIF-2a inh 58*, Shn3 inh set2 -22, KKLEB cytotox 12, Peg3 prom inh 13, HIF-2a conf 2 and HIF-1a cs -6.
`CCCC[n+]1cc(/N=C(\[O-])OC)on1` gave CF NFkB block -2, HIF-2a inh 7, Shn3 inh set2 2, KKLEB cytotox 3 and Peg3 prom inh -4.
For CC[C@@]1(O)C(=O)OCc2c1cc1n(c2=O)Cc2cc3c(NC(=O)CN)cccc3nc2-1 the results were CF NFkB block -5, HIF-2a inh 21, Shn3 inh set2 27, KKLEB cytotox -34, Peg3 prom inh -2 and Mdm2 MdmX conf 97*.
For CC(C)[C@H]1C(=O)O[C@H](C(C)C)C(=O)N(C)[C@@H](C(C)C)C(=O)O[C@H](C(C)C)C(=O)N(C)[C@@H](C(C)C)C(=O)O[C@H](C(C)C)C(=O)N1C the results were CF NFkB block 33, HIF-2a inh -63, Shn3 inh set2 90*, KKLEB cytotox 1, Peg3 prom inh 33 and Mdm2 MdmX conf 94*.
For Nc1ccc(C2(c3ccc(N)cc3)CCCCC2)cc1 the results were CF NFkB block -9, HIF-2a inh 7, Shn3 inh set2 -2, KKLEB cytotox 4 and Peg3 prom inh 12.
For O=Cc1cn(Cc2cccc([N+](=O)[O-])c2)c2ccccc12 the results were CF NFkB block 38, HIF-2a inh 46*, Shn3 inh set2 34, KKLEB cytotox -40, Peg3 prom inh 101*, HIF-2a conf 63* and HIF-1a cs -8.
COC(=O)C1=C(c2ccc(OCc3ccccc3)cc2)C[C@@H]2CC[C@H]1N2C(=O)NCCCCc1ccccc1 was read as CF NFkB block -5, HIF-2a inh 0, Shn3 inh set2 82, KKLEB cytotox -4 and Peg3 prom inh 16.
For N/C(=N\[N+](=O)[O-])NCCCC(NC(=O)CNC(=O)c1ccccc1)C(=O)O (stereo not given) the results were CF NFkB block -2, HIF-2a inh 16, Shn3 inh set2 10, KKLEB cytotox 5 and Peg3 prom inh 4.
`CC1CN(c2ccc([N+](=O)[O-])cc2Cl)CCN1` (stereo not given) gave CF NFkB block 6, HIF-2a inh 1, Shn3 inh set2 14, KKLEB cytotox -7 and Peg3 prom inh -13.
`C[CH2][Hg][S]c1ccccc1C(=O)O` gave CF NFkB block 86*, HIF-2a inh 97*, Shn3 inh set2 98*, KKLEB cytotox -89*, Peg3 prom inh 94* and Mdm2 MdmX conf 102*.
